Screens deposited in PubChem by several laboratories.
TPT1 inh = inhibitors of Candida albicans tRNA 2'-phosphotransferase TPT1. recombinant caTPT1, FP RNA substrate dephosphorylation. inhibition, % at 5 µM. actives 0.81% (n = 300,000);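 active = inhibition above the mean of all tested compounds plus 3 SD, set per screening campaign, cut at about 24% in these data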
WT yeast gro inh = growth inhibition of WT yeast, mitochondrial fusion screen | mitochondrial fusion phenotypic screen, WT strain | inhibition, % at 10 µM | actives 2.1% (n = 190,000); in the data active = inhibition above about 58%; tested in S. cerevisiae
Platelet DG rel = modulates dense granule release in human platelets | inhibition, %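 (compounds screened at 7.5 µM in platelet-rich plasma)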 | human platelet-rich plasma, SFLLRN dense granule ATP release, luminescence | actives 0.22% (n = 300,000);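 active = mean replicate score, as percent of positive control, at or above 50; inconclusive = mean below 50 but at least one replicate at or above 50; inactive = mean and every replicate below 50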
SKKanGAS inh = blocks kanamycin growth of S. pyogenes SKKanGAS strain. actives 1.3% (n = 300,000). inhibition, % at 7.5 µM. BacTiter-Glo, 6 h;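 active = mean replicate score, as percent of positive control median, at least 50; inconclusive = mean below 50 but one replicate at or above 50; inactive = mean and every replicate below 50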;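 also: strain carries kanamycin resistance gene driven by streptokinase promoter and grows in 40 µg/ml kanamycin; loss of luminescence reflects streptokinase promoter inhibition or plain growth inhibition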
Rtt109 HAT inh = inhibitors of Candida albicans Rtt109/Vps75 histone acetyltransferase. purified Rtt109/Vps75, ThioGlo CoA-SH fluorescence, 4 h. AID 540336. inhibition, % at 34.9 µM. actives 0.16% (n = 330,000);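 active = inhibition of at least 50% in every replicate; inconclusive = best replicate reaches 50% inhibition but some replicates fall short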
Target sequence (Q5AAJ8 whole entry, looked up): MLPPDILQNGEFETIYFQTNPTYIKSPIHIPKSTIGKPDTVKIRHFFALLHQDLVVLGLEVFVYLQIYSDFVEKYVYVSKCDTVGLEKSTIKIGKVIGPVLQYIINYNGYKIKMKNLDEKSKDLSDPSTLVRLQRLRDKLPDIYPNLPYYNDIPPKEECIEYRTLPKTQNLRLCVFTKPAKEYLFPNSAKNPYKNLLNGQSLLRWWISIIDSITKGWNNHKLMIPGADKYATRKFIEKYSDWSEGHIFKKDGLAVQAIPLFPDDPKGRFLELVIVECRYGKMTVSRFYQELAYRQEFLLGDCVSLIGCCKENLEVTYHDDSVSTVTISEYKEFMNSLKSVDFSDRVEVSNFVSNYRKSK
PHOSPHO1 block = blocks human PHOSPHO1 phosphatase activity. actives 1.1% (n = 290,000). Q8TCT1. recombinant PHOSPHO1, absorbance phosphatase assay. inhibition, % at 13.3 µM; in the data active = inhibition above about 60%
Target sequence (Q8TCT1 whole entry, looked up): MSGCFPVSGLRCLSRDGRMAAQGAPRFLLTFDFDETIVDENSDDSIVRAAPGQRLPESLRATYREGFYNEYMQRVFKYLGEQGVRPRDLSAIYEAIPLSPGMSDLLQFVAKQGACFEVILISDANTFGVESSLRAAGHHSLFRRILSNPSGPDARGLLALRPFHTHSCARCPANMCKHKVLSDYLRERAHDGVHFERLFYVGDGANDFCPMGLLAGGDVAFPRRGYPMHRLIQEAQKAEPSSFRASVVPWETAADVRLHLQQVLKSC
Large screens that a line does not name were inactive. The list is not random: actives were taken first. Their share in the collection is about 3.9%.

COc1ccc(CNC(=O)COC(=O)c2ccc(S(=O)(=O)N3CCCCC3)cc2)cc1	Rtt109 HAT inh 52 (no result: TPT1 inh, WT yeast gro inh, Platelet DG rel, SKKanGAS inh, PHOSPHO1 block)
Cc1ccccc1CN(C)CC(=O)Nc1cccc(S(=O)(=O)N(C)c2ccccc2)c1	PHOSPHO1 block 62
Cc1ccc(C(=O)c2coc3ccc(O)cc23)cc1	none (no result: TPT1 inh, WT yeast gro inh)
CCCCOc1ccc(C(=O)NNC(=S)NC(=O)CC)cc1	SKKanGAS inh 97
Cn1c(=O)c(NC2CCCCC2)c2c3c(cccc31)C(=O)c1ccccc1-2	WT yeast gro inh 58.5 (no result: TPT1 inh, Platelet DG rel, SKKanGAS inh, Rtt109 HAT inh)
FC(F)(F)c1cc(-c2ccco2)nc(N2CCN(c3ccccc3)CC2)n1	none
C=CCc1cccc(CNc2nc3ccccc3n2C(C)C)c1O	WT yeast gro inh 70
Cc1ccc(Cn2c(O)c(N=NC(=S)Nc3ccccc3F)c3ccccc32)cc1	SKKanGAS inh 61
Cc1ccc(Cl)cc1NC(=O)CNC(=O)N1CC(=O)Nc2ccccc21	PHOSPHO1 block 80 (no result: WT yeast gro inh)
O=C(NC(=S)N1CCCCC1c1cccnc1)c1ccc(F)cc1 (centres undefined)	SKKanGAS inh 99 (no result: WT yeast gro inh)
CCOC(=O)C(=CNc1nc(-c2ccccc2)c(C(=O)Nc2ccc(-c3ccccc3)cc2)s1)C(=O)OCC	none (no result: WT yeast gro inh)
CCCNC(=O)CCCCn1c(=S)[nH]c2c([nH]c3ccc(OC)cc32)c1=O	none
COc1ccc(NS(=O)(=O)c2ccc3nc(COc4cccc5ccccc45)[nH]c3c2)cc1	SKKanGAS inh 71
O=C(NCCc1ccccc1O)c1cc2c(cc1[N+](=O)[O-])OCO2	none (no result: TPT1 inh, WT yeast gro inh, Platelet DG rel, SKKanGAS inh, PHOSPHO1 block)
CCOC(=O)C1=C(Cc2ccc(C)cc2)C(=O)c2ccccc2C1=O	SKKanGAS inh 64.3 (no result: Rtt109 HAT inh)
CCCCNc1c2c3c(cccc3n(C)c1=O)C(=O)c1ccccc1-2	WT yeast gro inh 64.1, SKKanGAS inh 53.6
O=C(O)CSc1cccc[n+]1[O-]	none
O=C(NCCCn1ccnc1)c1ccc(C(F)(F)F)cc1	none (no result: WT yeast gro inh)
CC1(C)CC(=O)C/C(=N/NC(=O)COc2ccc3ccccc3c2Br)C1	none (no result: WT yeast gro inh)
CCCc1cc(C(=O)NC2CCCC2)no1	Platelet DG rel 85.3
CCCCC1(C)OC(=O)C(=Cc2ccc(-c3ccc(Cl)c(C(=O)O)c3)o2)C(=O)O1 (centres undefined)	PHOSPHO1 block 86 (no result: WT yeast gro inh)
CCCCOP(=O)(c1ccc(N(C)C)cc1)C(Nc1ccccc1)c1ccccc1 (centres undefined)	WT yeast gro inh 81.2
Cc1ccc(Nc2c(-c3ccccn3)nc3cccc(C)n23)cc1	SKKanGAS inh 102
Cc1ccc(-n2cc(-c3ccccc3)c3c(=O)[nH]cnc32)cc1	none
CC(C)(C)C(=O)NC(NC(=S)Nc1sc2c(c1C#N)CCCC2)C(Cl)(Cl)Cl (centres undefined)	SKKanGAS inh 49.8
COc1cc(-c2nc3ccc4ccccc4c3c3c2CCC3)cc(OC)c1O	WT yeast gro inh 98
CCc1nc(N2CCN(C(=O)c3ccco3)CC2)c2c3c(sc2n1)CCCC3	none
CCC(C)c1ccc(NC(=S)Nc2ccc(OC)cc2C)cc1 (centres undefined)	WT yeast gro inh 75
COc1ccc(-c2ccc3c(N)c(C(=O)NC(C)C)sc3n2)cc1OC	none (no result: WT yeast gro inh, Rtt109 HAT inh)
CCOc1ccc(-n2c(-c3ccccc3)c[nH]c2=S)cc1	none (no result: WT yeast gro inh)
Cc1ccsc1/C=N/Nc1nc(=O)[nH]nc1C	WT yeast gro inh 69.6, Platelet DG rel 50.7
COc1ccc(C(=O)c2ccc(Cl)cc2)c(OC)c1OC	none (no result: TPT1 inh, WT yeast gro inh, Platelet DG rel, SKKanGAS inh, PHOSPHO1 block)
O=C1c2ccccc2C(=O)N1CCCCN(C(=O)c1cc([N+](=O)[O-])cc([N+](=O)[O-])c1)c1ccc(Cl)cc1	none
Cn1c(=O)n(-c2ccccc2)c(=O)c2c3c(sc21)COC(C)(C)C3	none
O=[N+]([O-])c1ccc(Sc2cccc[n+]2[O-])c2nonc12	SKKanGAS inh 102, Rtt109 HAT inh 123 (no result: TPT1 inh, WT yeast gro inh)
CCOc1ccc(NS(=O)(=O)c2cc(C(=O)NCCN3CCOCC3)ccc2C)cc1	none (no result: TPT1 inh, WT yeast gro inh, Platelet DG rel, SKKanGAS inh, PHOSPHO1 block)
CN(Cc1ccccc1)C(=O)c1cc2ccccc2o1	none
S=c1[nH]cc(-c2ccccc2)n1-c1ccccc1Cl	none
COC(=O)c1cc(C(=O)OCC(=O)c2ccc3c(c2)NC(=O)CO3)cc([N+](=O)[O-])c1	none (no result: TPT1 inh, WT yeast gro inh, Platelet DG rel, SKKanGAS inh, PHOSPHO1 block)
CCN(C(=O)COC(=O)CNC(=O)c1ccc(Cl)cc1Cl)c1c(N)n(Cc2ccccc2)c(=O)[nH]c1=O	none (no result: TPT1 inh, WT yeast gro inh, Platelet DG rel, SKKanGAS inh, PHOSPHO1 block)
COc1ccc(-c2csc(Nc3ccc(S(=O)(=O)Nc4cc(C)on4)cc3)n2)cc1C	SKKanGAS inh 68.3
COC(=O)C(C)(C)ONC(=O)Nc1ccc([N+](=O)[O-])cc1	PHOSPHO1 block 61
Cc1ccc(OCc2cc(C(=O)NC3CCOC3)no2)cc1C (centres undefined)	none (no result: WT yeast gro inh)
CN(C)c1ccc(N/C=C/C(=O)c2ccco2)cc1	Platelet DG rel 68
CCOC(=O)c1c(C)n(-c2ccc(C)cc2)c2ccc(OCC(O)CNCCCO)cc12 (centres undefined)	Rtt109 HAT inh 67
CSc1nc2c(c(=O)n1C)SC(C)C2 (centres undefined)	none
COc1ccc(NS(=O)(=O)c2cccc(C(=O)NN=Cc3cc(Br)c(O)c(Br)c3)c2)cc1	none (no result: TPT1 inh, WT yeast gro inh, Platelet DG rel, SKKanGAS inh, PHOSPHO1 block)
CCOC(=O)c1c(C)n(-c2ccc(C)cc2)c2ccc(OCC(O)CNCC3CCCO3)cc12 (centres undefined)	WT yeast gro inh 72, Rtt109 HAT inh 64
NC(=O)c1sc2nc(-c3ccccc3)ccc2c1N	none (no result: WT yeast gro inh)
Cc1c(C(=O)Nc2ccc(S(=O)(=O)N(C)C3CCN(C)CC3)cc2)oc2c(Cl)cccc12	Rtt109 HAT inh 66.2 (no result: WT yeast gro inh, PHOSPHO1 block)
Cc1cc2nc(-c3ccc[nH]c3=O)[nH]c2cc1C	Platelet DG rel 52 (no result: WT yeast gro inh)
CCCCN(Cc1nc2ccccc2c(=O)[nH]1)C(=O)CN1C(=O)NC2(CCCCC2)C1=O	none (no result: TPT1 inh, WT yeast gro inh, Platelet DG rel, SKKanGAS inh, PHOSPHO1 block)
Cc1ccc(S(=O)(=O)NCCC(=O)N2CCN(c3ccccc3)CC2)cc1C	none (no result: TPT1 inh, WT yeast gro inh, Platelet DG rel, SKKanGAS inh, PHOSPHO1 block)
CC1(C(=O)O)CCC(C(=O)Nc2ccc(OC(F)(F)Cl)cc2)C1(C)C (centres undefined)	none (no result: WT yeast gro inh)
CN(C)c1ccc(Nc2nc(-c3cccnc3)cs2)cc1	PHOSPHO1 block 81
Cc1cccc(C)c1Nc1c(-c2ccsc2)nc2ncccn12	none
C=CCCC(=O)Nc1nc(C)c(-c2csc(Nc3ccccc3OC)n2)s1	PHOSPHO1 block 76.8
Cc1c(C(=O)Nc2nc3ccccc3[nH]2)oc2ccc(Br)cc12	SKKanGAS inh 79
O=C(NN1C(=O)c2cc(Br)ccc2NC1c1cc(Br)cc(Br)c1O)c1ccncc1 (centres undefined)	SKKanGAS inh 59
CC(=O)Nc1ccc(NC(=O)C2CCN(C(=O)c3ccc([N+](=O)[O-])cc3)CC2)cc1	none
Cn1c(=O)[nH]c(=O)c2c1nc(Br)n2CCSc1ncccn1	WT yeast gro inh 75
O=C1CCc2cc(S(=O)(=O)Nc3ccccc3F)ccc2N1	none (no result: TPT1 inh, WT yeast gro inh, Platelet DG rel, SKKanGAS inh, PHOSPHO1 block)
CCn1c2ccccc2c2cc(/C=N/NC(=O)c3cccc(C)c3)ccc21	WT yeast gro inh 73.3
COc1ccc(CCNC(=O)c2cc(COc3c(C)cccc3C)on2)c(OC)c1	none (no result: WT yeast gro inh)
